Measurements reported in PubChem BioAssay (Tox21).
Results filed as inconclusive are left out. A number with no mark means an inactive call. Activity calls are given as the source filed them. Calls come from the whole dose curve; as a rule, active = well fitted activation curve with a large enough effect in the signal ratio in the repeat runs (not every such curve was filed as active); inconclusive = weak or mixed curves; inactive = flat fitted curve, though single readings scatter; the % refers to the signal ratio.

Assay: qHTS assay to identify small molecule agonists of the hypoxia (HIF-1) signaling pathway (AID 1224846)
Details: HRE-bla ME-180 cells, beta-lactamase ratio, 17 h; series mostly up to 76.8 µM; activation: at the top concentration
From the text: U.S. Tox21 Program National Center for Advancing Translational Sciences [NCATS] NIH Chemical Genomics Center [NCGC] U.S. Environmental Protection Agency [EPA] National Institutes of Environmental Health Sciences [NIEHS] National Toxicology Program [NTP] U.S. Food and Drug Administration [FDA] Tox21 Assay Overview: Hypoxia-inducible factor-1 (HIF-1) is the major hypoxia-regulated transcription factor that controls cellular responses to low oxygen concentration. HIF-1 is composed of two subunits: hypoxia responsive HIF-1-alpha and constitutively expressed HIF-1-beta, which is also known as aryl hydrocarbon receptor nuclear translocator. During hypoxic conditions, HIF-1-alpha heterodimerizes with HIF-1-beta and translocates into the nucleus where the HIF-1 complex binds to the hypoxia-response element (HRE) and activates expression of target genes such as VEGF (vascular endothelial growth factor). The HIF-1 pathway is essential to normal growth and development, and is involved in the pathophysiology of cancer, inflammation, and ischemia. Using a beta-lactamase reporter-gene under control of the hypoxia response element, a cell-based assay [CellSensor(TM) HRE-bla ME-180 from Life Technologies, Carlsbad, CA] was used to measure hypoxia-induced signaling. Tox21 10K library compounds were measured for their ability to induce the reporter gene activity.
Tox21 Assay Protocol Summary: HRE-bla ME-180 cells were dispensed at 2,000 cells per well in 6 uL of assay medium containing 0.5% dialyzed FBS into black wall/clear-bottom 1536-well plates using a Multidrop Combi (Thermo Scientific, Waltham, MA) dispenser. After the assay plates were incubated at 37C and 5% CO2 for 5 hrs, 23 nL of compounds dissolved in DMSO, positive controls or DMSO only was transferred to each well of the assay plate using a Pintool station (Kalypsys, San Diego, CA). The assay plates were incubated at 37C and 5% CO2 for 17 hrs. One uL of LiveBLAzerTM B/G FRET substrate (CCF4-AM) (Life Technologies) was added to each well using a Flying Reagent Dispenser (Aurora Discovery, San Diego, CA).
% is set by controls: 0 for no effect and ±100 for the full control effect.

Row | SMILES | outcome | activation
1 | CCOP(=O)(OCC)SCCSCC | inactive | –
2 | Cc1ccc2ccccc2c1 | – | -0.422%
3 | O=[N+]([O-])c1ccccc1CCl | – | 0.101%
4 | c1cc2ccc3cccc4ccc(c1)c2c34 | – | -1.25%
5 | BrCC(Br)C1CCC(Br)C(Br)C1 (stereo not given) | – | 0.419%
6 | COC(N)=O | – | -1.65%
7 | Brc1ccccc1 | – | -0.144%
8 | ClP(Cl)(Cl)(Cl)Cl | – | 0.264%
9 | C=CC(=O)OCC(C)C | – | -0.562%
10 | O=S(=O)(O)C(F)(F)C(F)(F)C(F)(F)C(F)(F)F | – | -0.714%
11 | CCCCN(N=O)C(=N)N[N+](=O)[O-] | – | -0.977%
12 | C[N+](C)(C)CCCl | – | -0.177%
13 | CC1(C)[C@H](C=C(Cl)Cl)[C@@H]1C(=O)O[C@@H](C#N)c1cccc(Oc2ccccc2)c1 | – | 7.98%
14 | CCCCCCCCOC(=O)c1ccc(C(=O)OCCCCCCCC)c(C(=O)OCCCCCCCC)c1 | – | 2.11%
15 | c1ccc(CN2CCNCC2)cc1 | – | 0.908% [at 199 µM]
16 | CN1[C@@H]2CC[C@H]1CC(OC(=O)c1cc(Cl)cc(Cl)c1)C2 (stereo not given in full) | – | 0.38% [at 35.5 µM]
17 | C=CC(=O)NCNC(=O)C=C | – | 2%
18 | O=C(O)CC(Cl)C(=O)O (stereo not given) | – | -0.121%
19 | CCBr | – | 0.262%
20 | CCOP(=S)(Oc1ccc([N+](=O)[O-])cc1)c1ccccc1 (stereo not given) | – | 2.49%

Row | SMILES | outcome | activation
21 | CS/C(C)=N/OC(=O)N(C)SN(C)C(=O)O/N=C(\C)SC | – | 1.12%
22 | CN1C(=O)NC(=O)C(C)(C2=CCCCC2)C1=O (stereo not given) | – | -1.25% [at 35.5 µM]
23 | Cn1cc[n+](C)c1 (tested in a mixture with another compound) | – | -0.827%
24 | CC(=O)CCC(C)=O | – | 1.1%
25 | CC1(C)CCC(Cc2ccc(Cl)cc2)C1(O)Cn1cncn1 (stereo not given) | – | -0.94%
26 | CCO[C@H]1O[C@@H]2OC3(C)CC[C@H]4[C@H](C)CC[C@@H]([C@H]1C)[C@@]24OO3 | – | -0.668% [at 35.5 µM]
27 | CCCCOC(=O)c1ccccc1C(=O)OCc1ccccc1 | inactive | –
28 | CC(C)N(C(=O)COc1nnc(C(F)(F)F)s1)c1ccc(F)cc1 | – | 3.42%
29 | CCOC(=O)C(Cl)C(C)=O (stereo not given) | – | 1.63%
30 | Clc1ccc(C(OCCN2CCCCC2)c2ccccc2)cc1 (stereo not given) | – | 1.31% [at 35.5 µM]
31 | Cc1cc(=O)[nH]o1 | – | -3.82%
32 | CCOP(=S)(OCC)Oc1nc(Cl)c(Cl)cc1Cl | – | 0.14%
33 | CCCC(=O)Cl | – | -0.141%
34 | CCOC(=O)COc1cc(-c2nn(C)c(OC(F)F)c2Cl)c(F)cc1Cl | – | -0.961%
35 | COc1c(C(C)(C)C)cc([N+](=O)[O-])c(C)c1[N+](=O)[O-] | – | 0.168%
36 | ClCCCCBr | – | -0.401%
37 | ClCC(Br)CBr (stereo not given) | – | -0.37%
38 | CC(C)(C)c1cc([N+](=O)[O-])cc([N+](=O)[O-])c1O | – | -0.21%
39 | Oc1ccc(Cl)c(Cl)c1Cl | – | 1.7%
40 | CCn1cc[n+](C)c1 | inactive | –
